The values below come from article PMC4552634, “A New Set of Chemical Starting Points with Plasmodium falciparum Transmission-Blocking Potential for Antimalarial Drug Discovery” (PLoS ONE, 2015).

The test deals with P. falciparum stage V gametocytes. Details: BacTiter-Glo ATP luminescence viability of purified stage V gametocytes in 384-well plates, per cent inhibition versus DMSO. The note with it: 48 h, 5 µM, inhibitor.

Read-outs that look alike come from different tables or passages of the source. Among all 13,000 compounds or so, about 3,200 (25%) showed an effect of 50% or more. The list shows a part of the results.

By % Inhibition is commonly meant the change of the read-out against control, counted positive when it falls. With `Cc1cc(N[C@@H](CC(C)C)C(=O)NCCOc2ccccc2)nc(NCCc2ccc(F)cc2)n1` [TCMDC-134795], the “% Inhibition” value was 47.6%.
For the compound `COc1ccc2nccc([C@@H](O)CN3CCC(NC(=O)c4cc5c(Cl)cc(Cl)cc5[nH]4)CC3)c2c1` [TCMDC-141039], the “% Inhibition” value turned out to be -18.46%.
For `COc1ccc(-c2cccc(CNC3CCN(C)CC3)c2)cc1S(=O)(=O)NCc1ccccc1` [TCMDC-132375], the “% Inhibition” value is 75.59%.
In the case of `N#Cc1ccc(-c2ccc(C(=O)NCC3CCN(CCN4CCC(c5ccc6c(c5OCC(N)=O)CCCC6)CC4)CC3)cc2)cc1` [TCMDC-134563], the “% Inhibition” value came to 103.8%.
Turning to `O=C(NCCN1CCN(S(=O)(=O)c2ccc(OC3CCNCC3)c(Br)c2)CC1)c1ccc(Cl)c(Cl)c1` [TCMDC-141153], the “% Inhibition” value amounted to 84.33%.
As for `Cc1cccc2[nH]c(-c3ccc(-c4ccc(NC(=O)C5CCN(C)CC5)cc4)cc3)nc12` [TCMDC-132182], the “% Inhibition” value amounted to 81.12%.
On to `CCOc1cc(Cc2cnc(N)nc2N)cc(OCC)c1OCCCCC(=O)OC` [TCMDC-137176], for which the “% Inhibition” value stood at -10.63%.
For `COc1cccc2c(O)c(CNC3CCCCC3)ccc12` [TCMDC-137595], the “% Inhibition” value was 11.64%.
As for `CC1(C)N=C(N)N=C(N)N1OCCNCc1ccc(Cl)cc1` [TCMDC-131628], the “% Inhibition” value is 11.83%.
Regarding `CC1CCCN(Cc2c(O)ccc3c(=O)c(-c4nc5ccccc5s4)c(N)oc23)C1` (stereo not drawn) [TCMDC-124468], the “% Inhibition” value is listed as -5.264%.
Take `CCOc1ccc(Nc2ccc3nonc3c2S(=O)(=O)Nc2ccc(OCC)cc2)cc1` [TCMDC-138325]: the “% Inhibition” value was -11.05%.
Still for that read-out and setting: the result for `CCc1c(C)c(C#N)c2nc3ccccc3n2c1NCc1ccco1` [TCMDC-124079] reads 78.38%; that for `COc1cc(F)c2ncc(Cl)c([C@@H](O)CN3CCC(NCc4cc5c(cn4)OCCO5)CC3)c2c1` [TCMDC-135475], 41.87%.
In the case of `c1ccc(COc2ccc(Nc3ncnc4cnc(-c5ccc(CN6CCCCC6)o5)cc34)cc2)cc1` [TCMDC-137775], the “% Inhibition” value is listed as -26.66%.
Take `NC1CCCN(Cc2ccc(-c3cccc(-c4nc5ccccc5[nH]4)c3)cc2)C1` (centres unmarked) [TCMDC-133880]: the “% Inhibition” value is given as 58.58%.
With `Cc1cc(N2CCN(C3CCCCC3)CC2)nc2cccc(O)c12` [TCMDC-124411], the “% Inhibition” value is reported as 54.36%.
The same measure, in the same setting: the figure for `O=C(/C=C/c1ccc(Cl)c(Cl)c1)N1CCC(C(O)CN2CCC(c3c[nH]c4ccccc34)CC2)CC1` (centres unmarked) [TCMDC-134171] is 19.99%; for `O=C(Nc1ccc(OC(F)(F)F)cc1)NC1CCN(c2ccnc3ccccc23)C1` (centres unmarked) [TCMDC-133583] it is -30.46%; for `CC(C)Cc1csc(NC(=O)C=Cc2ccco2)c1C(=O)O` [TCMDC-125660] it is 6.698%.
As to `CCOC(=O)Cn1ccc2c(NCc3ccccc3)nc(C)nc21` [TCMDC-137249], the “% Inhibition” value was 9.107%.
As for `CCCc1cc(OC)c(CC2c3cccc(O)c3CCN2C)cc1OC` (stereo not drawn) [TCMDC-137435], the “% Inhibition” value is 12.33%.
As for `COc1ccc(C2C(C(=O)Nc3ccc(C)c(F)c3)c3cc(OC)c(OC)cc3C(=O)N2C)cc1` (centres unmarked) [TCMDC-123594], the “% Inhibition” value is -36.5%.
Regarding `Cc1ccc(-n2nc3ccc(NC(=O)c4ccc([N+](=O)[O-])o4)cc3n2)cc1C` [TCMDC-123655], the “% Inhibition” value was 20.82%.
Consider `O=C(NC1CCN(CCCOc2ccnc3cc(Cl)ccc23)C1)c1ccc(Br)cc1` (centres unmarked) [TCMDC-136147], for which the “% Inhibition” value is given as -6.07%.
Same read-out and setting: the result for `N#Cc1cccc(NC(=O)Nc2ccc(-c3ccc(-c4nc5ccc(C(F)(F)F)cc5[nH]4)cc3)cc2)c1` [TCMDC-133190] reads -5.798%.
The same measure, in the same setting: the figure for `C=CCN(c1ccc(OC)cc1)S(=O)(=O)c1ccc(Cl)c(C(=O)Nc2cccc(C#N)c2)c1` [TCMDC-123716] is -20.14%; for `COc1ccc(NC(=O)c2ccc(Br)c(C)c2)cc1N1CCN(Cc2ccccc2)CC1` [TCMDC-139031] it is -19.8%.
As for `O=C(NC1CCN(CCN2CCC(c3c[nH]c4ccccc34)CC2)CC1)c1ccc(-c2ccc(C(F)(F)F)cc2)cc1` [TCMDC-138845], the “% Inhibition” value is given as 66.39%.
`S=C(NN=Cc1ccccn1)NC1CC2C=CC1C2` (centres unmarked) [TCMDC-125752]: the “% Inhibition” value came to 132.2%.
Same read-out and setting: the result for `NC(=O)c1ccc(C(=O)Nc2cccc(-c3csc(-c4nc5ccccc5[nH]4)c3)c2)cc1` [TCMDC-132400] reads -14.2%; that for `COc1ccc(CNC2CCN(C)CC2)cc1-c1ccc(S(=O)(=O)NCc2ccccc2)cc1` [TCMDC-132244], 110.3%; that for `O=C(/C=C/c1ccc(Cl)c(Cl)c1)NCC1CCC(CN2CCC(c3c[nH]c4ccccc34)CC2)CC1` (centres unmarked) [TCMDC-139484], 1.039%.
In the case of `O=C(/C=C/c1ccc(Cl)c(Cl)c1)NCCCCCCN1CCCN(C(=O)Nc2ccc(F)c(F)c2)CC1` [TCMDC-135938], the “% Inhibition” value is on record as -42.76%.
As to `CC(=O)c1nccc(C)c1N` [TCMDC-139307], the “% Inhibition” value was -14.24%.
In the case of `O=C(O)c1cc(C(F)(F)F)co1` [TCMDC-124155], the “% Inhibition” value is -1.887%.
`CCOC(=O)c1c(CCc2ccc(C(F)(F)F)cc2)nc2c(c1-c1ccc(C(=O)N[C@@H](C)c3ccncc3)cc1)C(=O)N1CCC[C@@H]21` [TCMDC-138612]: the “% Inhibition” value turned out to be 6.02%.
With `NC1=NC(c2ccccc2)(c2ccccc2)C(=O)N1Cc1ccc(-c2cccnc2)cc1` [TCMDC-136999], the “% Inhibition” value is -17.43%.
Take `c1ccc(C(OCCC2CCN(Cc3cccc4cccnc34)CC2)c2ccccc2)cc1` [TCMDC-136047]: the “% Inhibition” value is -51.83%.
On the same count and under the same terms, the figure for `Cc1cc(NCc2ccc(F)cc2)nc2cc(O)ccc12` [TCMDC-124412] is 9.894%; for `CCC1(C)N=C(N)N=C(N)N1c1ccc(Cl)cc1` (stereo not drawn) [TCMDC-132039] it is 4.957%.
Still for that read-out and setting: the figure for `O=c1ccc2ccc(F)cc2n1CCN1CCC(NCc2ccc(-c3ccccn3)s2)CC1` [TCMDC-135133] is 2.874%.
Consider `N#Cc1cccc(Nc2nccc(NCC(O)c3cccc(C(F)(F)F)c3)n2)c1` (centres unmarked) [TCMDC-136580], for which the “% Inhibition” value is -40.58%.
For the compound `Cc1cccn2c(=O)c3cc(C(=O)NCc4cccnc4)c(=N)n(CCc4ccccc4)c3nc12` [TCMDC-125663], the “% Inhibition” value is reported as 86.68%.
Still for that read-out and setting: the figure for `CC(C)N1CCC(NCc2ccc(-c3ccc(Cl)cc3)cc2)CC1` [TCMDC-141359] is 35.52%.
Regarding `O=[N+]([O-])c1cc(C(c2ccc(O)c([N+](=O)[O-])c2)C(Cl)(Cl)Cl)ccc1O` [TCMDC-124158], the “% Inhibition” value is recorded as 25.13%.
As for `O=C(NC1CCC(CN2CCC(c3c[nH]c4ccccc34)CC2)CC1)c1cc2ccccc2s1` (centres unmarked) [TCMDC-139710], the “% Inhibition” value (% Inhibition) is -31.58%.
For the compound `CCCC(CNCc1cccc(OCC)c1)CNc1cc(=O)c2ccccc2[nH]1` (centres unmarked) [TCMDC-139432], the “% Inhibition” value is listed as 35.2%.
As to `COC(=O)c1ccc(C(=O)NCCCCN2CCC(c3ccc4c(c3OC)CCCC4)CC2)cc1-c1ccc(C(F)(F)F)cc1` [TCMDC-138705], the “% Inhibition” value is -64.43%.
For the compound `O=C(/C=C/c1ccc(Cl)c(Cl)c1)N1CCCC(CCCN2CCC(c3c[nH]c4ccccc34)CC2)C1` (centres unmarked) [TCMDC-139505], the “% Inhibition” value is given as 18.14%.
Consider `CCN(CC)CCCCOc1ccc2c(c1)C(=O)c1cc(OCCCCN(CC)CC)ccc1-2` [TCMDC-124163], for which the “% Inhibition” value was 88.71%.
As for `O=C(Nc1cccc(-c2cccc(-c3nc4ccc(F)cc4[nH]3)c2)c1)c1csnn1` [TCMDC-136899], the “% Inhibition” value is 16.2%.
Still for that read-out and setting: the result for `O=C(NC(Nc1ccc([N+](=O)[O-])cc1)C(Cl)(Cl)Cl)c1cccc(Cl)c1` (centres unmarked) [TCMDC-124129] reads 26.63%.
For the compound `O=C(Nc1ccccc1F)NC1CCN(c2ccnc(Nc3ccc(F)cc3)n2)C1` (centres unmarked) [TCMDC-133603], the “% Inhibition” value is -76.2%.
The same measure, in the same setting: the result for `COc1cc(NC(=O)CCCCCCCN2CCN(C)CC2)c2ncccc2c1` [TCMDC-138214] reads -6.593%; that for `COC(=O)c1ccc(CN2CCC(N(Cc3cccc(Oc4ccccc4)c3)S(=O)(=O)c3ccc(NC(C)=O)cc3)CC2)cc1` [TCMDC-139500], -7.518%; that for `CCCCCCOc1ccccc1C(=O)NCCOc1ccc(Cl)cc1` [TCMDC-124012], -9.249%.
Still for that read-out and setting: the result for `Nc1nccc2ccc(-c3ccsc3)cc12` [TCMDC-133431] reads 53.31%.
Consider `O=C(/C=C/c1ccccc1)N1CCOC(CCN2CCC(c3ccccc3)CC2)(c2ccc(Cl)c(Cl)c2)C1` (stereo not drawn) [TCMDC-135350], for which the “% Inhibition” value came to 15.63%.
Consider `O=C(NC1CCC(CN2CCC(c3c[nH]c4ccccc34)CC2)CC1)c1cc2ccccc2s1` (centres unmarked) [TCMDC-139722], for which the “% Inhibition” value (% Inhibition) is given as 56.81%.
`CO/C(=C\C=C\c1cc2cc(Cl)c(Cl)cc2[nH]1)C(=O)NC1CC2CCC(C1)N2C` (stereo not drawn) [TCMDC-139038]: the “% Inhibition” value stood at 73.28%.
Consider `c1ccc(C(c2ccccc2)N2CCC(NCc3ccc(OCCCN4CCCCC4)cc3)CC2)cc1` [TCMDC-141783], for which the “% Inhibition” value is recorded as 82.14%.
Same read-out and setting: the result for `CS(=O)(=O)NCCCNCc1cccc(-c2csc(-c3nc4ccccc4[nH]3)c2)c1` [TCMDC-133089] reads -10.78%; that for `Cc1ccccc1Cc1cccc(/N=C(\N)Nc2ccc(Cl)cc2)n1` [TCMDC-138942], 89.67%.
For the compound `O=C(N[C@H]1CCN(Cc2ccc(OCCN3CCCC3)c(Cl)c2)C1)c1ccc(Cl)c(Cl)c1` [TCMDC-140273], the “% Inhibition” value was 27.77%.
Still for that read-out and setting: the figure for `Cc1cc2nc(-c3ccc(/C=C/C(=O)NCc4ccc(Cl)c(Cl)c4)cc3)[nH]c2cc1C` [TCMDC-140437] is 1.168%.
